mHTT-CaM PPI inh: mutant huntingtin-calmodulin interaction inhibitors – biochemical, AlphaScreen, primary screen. P42858. AlphaScreen His-mHTT/GST-CaM binding, luminescence. inhibition, % at 15 µM. actives 3.6% (n = 190,000). AID 1671202, 2021;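 further: 0% = both proteins with DMSO and 100% = one protein alone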
Target sequence (P42858 whole entry, looked up, stated change not applied): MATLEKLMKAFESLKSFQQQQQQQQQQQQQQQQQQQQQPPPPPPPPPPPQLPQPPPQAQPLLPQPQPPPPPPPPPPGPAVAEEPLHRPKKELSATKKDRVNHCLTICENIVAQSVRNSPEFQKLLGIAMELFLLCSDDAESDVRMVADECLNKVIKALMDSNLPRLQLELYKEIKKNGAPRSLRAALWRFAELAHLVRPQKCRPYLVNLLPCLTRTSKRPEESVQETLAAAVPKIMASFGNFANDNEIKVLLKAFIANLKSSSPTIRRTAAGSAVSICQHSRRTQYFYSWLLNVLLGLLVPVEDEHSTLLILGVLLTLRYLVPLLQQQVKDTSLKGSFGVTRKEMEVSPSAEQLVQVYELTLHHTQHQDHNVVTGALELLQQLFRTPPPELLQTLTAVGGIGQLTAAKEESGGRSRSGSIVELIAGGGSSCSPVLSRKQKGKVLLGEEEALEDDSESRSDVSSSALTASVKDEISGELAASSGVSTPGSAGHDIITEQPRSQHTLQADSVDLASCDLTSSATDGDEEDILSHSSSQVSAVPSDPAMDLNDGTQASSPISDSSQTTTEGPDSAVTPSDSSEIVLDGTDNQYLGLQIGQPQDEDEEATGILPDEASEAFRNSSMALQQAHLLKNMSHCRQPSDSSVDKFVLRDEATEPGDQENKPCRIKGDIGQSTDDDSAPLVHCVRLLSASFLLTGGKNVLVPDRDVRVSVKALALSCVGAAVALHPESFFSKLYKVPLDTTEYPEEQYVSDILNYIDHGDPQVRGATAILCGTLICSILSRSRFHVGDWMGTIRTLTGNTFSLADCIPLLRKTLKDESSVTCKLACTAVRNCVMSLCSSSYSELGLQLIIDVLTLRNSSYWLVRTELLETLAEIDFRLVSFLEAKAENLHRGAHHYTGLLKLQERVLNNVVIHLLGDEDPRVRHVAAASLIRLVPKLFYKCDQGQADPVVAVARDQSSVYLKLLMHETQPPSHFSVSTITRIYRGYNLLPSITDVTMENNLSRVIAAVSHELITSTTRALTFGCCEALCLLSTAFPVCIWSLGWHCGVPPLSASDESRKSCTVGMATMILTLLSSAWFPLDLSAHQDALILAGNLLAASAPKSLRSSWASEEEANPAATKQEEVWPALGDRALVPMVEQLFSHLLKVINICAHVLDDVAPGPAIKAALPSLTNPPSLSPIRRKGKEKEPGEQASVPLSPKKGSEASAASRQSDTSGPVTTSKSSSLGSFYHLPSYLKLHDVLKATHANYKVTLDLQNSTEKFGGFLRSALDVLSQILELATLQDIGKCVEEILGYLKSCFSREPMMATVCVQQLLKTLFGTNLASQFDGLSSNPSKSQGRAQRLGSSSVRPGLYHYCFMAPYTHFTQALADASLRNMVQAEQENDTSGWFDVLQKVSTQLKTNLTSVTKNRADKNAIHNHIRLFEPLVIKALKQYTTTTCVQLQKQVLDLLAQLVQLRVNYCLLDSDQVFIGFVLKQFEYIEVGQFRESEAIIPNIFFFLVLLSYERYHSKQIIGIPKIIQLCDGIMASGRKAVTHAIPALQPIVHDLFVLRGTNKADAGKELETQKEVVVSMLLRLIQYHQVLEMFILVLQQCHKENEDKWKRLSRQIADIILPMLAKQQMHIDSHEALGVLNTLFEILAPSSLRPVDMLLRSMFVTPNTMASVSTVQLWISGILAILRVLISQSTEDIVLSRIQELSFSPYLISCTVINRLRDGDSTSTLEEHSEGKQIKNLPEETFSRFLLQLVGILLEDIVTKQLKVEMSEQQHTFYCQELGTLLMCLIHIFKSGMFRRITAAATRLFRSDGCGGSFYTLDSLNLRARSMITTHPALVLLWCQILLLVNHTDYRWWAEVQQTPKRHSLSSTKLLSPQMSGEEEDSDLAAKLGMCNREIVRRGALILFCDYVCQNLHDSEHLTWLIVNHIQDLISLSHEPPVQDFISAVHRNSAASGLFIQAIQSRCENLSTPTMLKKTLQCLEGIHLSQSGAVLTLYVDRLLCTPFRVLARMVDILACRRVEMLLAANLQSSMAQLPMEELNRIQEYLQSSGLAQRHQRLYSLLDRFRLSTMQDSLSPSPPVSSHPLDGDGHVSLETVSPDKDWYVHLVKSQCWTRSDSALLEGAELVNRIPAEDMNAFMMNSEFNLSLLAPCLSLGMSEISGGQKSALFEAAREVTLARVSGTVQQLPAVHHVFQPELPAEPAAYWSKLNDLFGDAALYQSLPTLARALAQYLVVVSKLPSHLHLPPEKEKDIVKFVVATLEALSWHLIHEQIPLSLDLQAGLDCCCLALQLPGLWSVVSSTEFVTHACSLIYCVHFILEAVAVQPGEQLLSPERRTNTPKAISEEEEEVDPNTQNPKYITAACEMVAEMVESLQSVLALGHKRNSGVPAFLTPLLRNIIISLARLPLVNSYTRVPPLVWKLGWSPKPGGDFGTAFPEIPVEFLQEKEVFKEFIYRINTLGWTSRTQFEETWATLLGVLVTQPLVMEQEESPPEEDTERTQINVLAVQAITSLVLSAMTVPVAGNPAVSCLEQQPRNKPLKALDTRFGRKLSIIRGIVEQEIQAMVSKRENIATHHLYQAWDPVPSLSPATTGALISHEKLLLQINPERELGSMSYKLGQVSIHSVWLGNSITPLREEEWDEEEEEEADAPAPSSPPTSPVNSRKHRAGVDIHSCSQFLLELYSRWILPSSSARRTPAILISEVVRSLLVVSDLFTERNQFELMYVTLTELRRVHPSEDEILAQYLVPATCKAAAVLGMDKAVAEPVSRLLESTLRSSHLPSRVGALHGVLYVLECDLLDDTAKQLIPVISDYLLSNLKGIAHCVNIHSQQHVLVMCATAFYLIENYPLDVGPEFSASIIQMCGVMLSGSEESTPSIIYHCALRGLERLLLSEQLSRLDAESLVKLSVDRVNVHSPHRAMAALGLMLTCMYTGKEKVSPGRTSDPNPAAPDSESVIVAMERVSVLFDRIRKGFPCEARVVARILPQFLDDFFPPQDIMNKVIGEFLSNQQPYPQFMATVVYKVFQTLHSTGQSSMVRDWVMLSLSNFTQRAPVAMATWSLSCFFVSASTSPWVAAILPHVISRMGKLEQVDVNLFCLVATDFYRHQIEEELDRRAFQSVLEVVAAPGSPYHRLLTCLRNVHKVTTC
Pf apPOL block: Pf-apPOL inhibitors, biochemical, fluorescence. AID 1794808, 2022. actives 0.25% (n = 210,000). Plasmodium falciparum apicoplast DNA polymerase (apPOL). inhibition, % at 10 µM. Recombinant Pf-apPOL, molecular beacon fluorescence, 1.5 h
* marks the source's active call; other numbers are inactive results; i = inactive; · = not tested or not shown. Many of the other results were omitted from the sample, so hits are more common in it than they were. No stated cut-off is given here; in the data, active means inhibition above about 50%; inactive means the rest.

SMILES | mHTT-CaM PPI inh | Pf apPOL block
N#CCC(N)=Nc1sc2c(c1C#N)CCCC2 | 67* | 6
O=C(Nc1cccn2cnnc12)c1ccc(Cl)s1 | -4 | -1
COc1cc(C2Nc3cccc4cccc(c34)N2)cc(OC)c1OC | 28 | 9
COc1ccccc1-c1nc2ccc(C)cn2c1NC(=O)CCCl | 0 | 9
O=C1/C(=C/c2ccc(F)cc2F)Sc2ccccc21 | 11 | -5
O=C(NCC1CCCO1)C1CCN(c2cnn(Cc3ccccc3)c(=O)c2)CC1 (stereo unspecified) | 0 | -2
CC1(C)Cc2c(c(N3CCOCC3)nc3sc4c(NCc5ccccc5)nnnc4c23)CO1 | 9 | -8
CC(=O)N1CCc2cc(S(=O)(=O)Nc3cccc4c3CCCC4)ccc21 | 10 | 5
CC(=O)N1CCN(C(=O)CN2CCc3sccc3C2c2ccc(C)cc2)CC1C (stereo unspecified) | 29 | 0
CCCn1cc(C2=CCN(C(=O)Nc3ccc4c(c3)OCCO4)CC2)c2cccnc21 | 59* | -4
Cn1ccnc1SCC(=O)Nc1nn(-c2ccccc2)nc1C(N)=O | 6 | -3
COc1ccc(C(C)NC(=O)c2cc3c(s2)CN(C2CCCC2)C3)cc1 (stereo unspecified) | -4 | 0
Cc1ccc(C(=O)Sc2n[nH]c(=O)[nH]c2=O)cc1 | 98* | 12
Cc1cc(F)ccc1NC(=O)c1cc2n(n1)CCCN(Cc1ccccc1)C2=O | -2 | -2
Cc1cc(Cl)cc(Cl)c1OCC(=O)Nc1cccnc1 | 6 | -9
O=C(O)c1ccc(C2Nc3ccc(F)cc3C3C=CCC32)cc1 (stereo unspecified) | 79* | -8
CN(C)c1ccc(C2C(C#N)=C(N)N(c3ccc(Cl)cc3)C3=C2C(=O)CCC3)cc1 (stereo unspecified) | 99* | -4
Cc1ccc(CNC(=O)N2CC3CCCN3c3ccccc32)cc1 (stereo unspecified) | 57* | -3
O=C(Nc1nnc(CCS(=O)(=O)c2ccccc2)o1)C1COc2ccccc2O1 (stereo unspecified) | 65* | 7
CC(C)c1nc2c(c(=O)n1CC(=O)Nc1ccccc1F)CCN(Cc1ccccc1)C2 | 9 | -1
O=C(c1cc(F)ccc1Cl)N1CCc2c(nc3cc(-c4ccccc4)[nH]n3c2=O)C1 | 71* | 3
O=C(C/C=C/c1ccccc1)O/N=C1\CCSc2ccccc21 | i | -3
O=C(C1CC(c2ccccc2F)=NO1)N1CCOCC1 (stereo unspecified) | -3 | -2
O=C1C=CC(=NOC2=C(ON=C3C=CC(=O)C=C3)C(=O)c3ccccc3C2=O)C=C1 | 34 | -14
CC(C)CC(=O)Nc1cccc(NC(=O)c2cccs2)c1 | -2 | 0
SMILES | mHTT-CaM PPI inh | Pf apPOL block
O=C(Nc1nc2c(F)cccc2s1)c1ccc([N+](=O)[O-])o1 | 4 | 3
COc1cc2c(c([N+](=O)[O-])c1)NC(c1ccc(Br)cc1)C1CC=CC21 (stereo unspecified) | 24 | -1
CC(=O)C1=C(C)NC(SCC(=O)c2ccc(C)c(C)c2)=C(C#N)C1c1ccco1 (stereo unspecified) | -3 | 0
COc1cccc(Oc2coc3cc(OC(=O)c4ccccc4)ccc3c2=O)c1 | -1 | -13
O=C(Oc1ccc2c(c1)OC(=Cc1cccnc1)C2=O)c1ccncc1 | 24 | 6
CC1CCN(C(C)CNC(=O)Nc2ccc(F)cc2)CC1 (stereo unspecified) | -17 | -5
CCN(CC)c1ccc(NC(=O)c2cnccn2)cc1 | 60* | 2
O=C(c1ccsc1)N1CCCC(c2ccnc(Nc3cccc(F)c3)n2)C1 (stereo unspecified) | 67* | -2
Cn1ccc2c(-c3ccc(F)cc3F)cc3c(c21)C1CCC3O1 (stereo unspecified) | 12 | 12
Cc1ccc(C2=NN(C(=O)CN3CCC(C(N)=O)CC3)C(c3ccccc3)C2)c(C)c1 (stereo unspecified) | 56* | -2
O=[N+]([O-])c1cccc(C2Nc3c(cccc3C(F)(F)F)C3C=CCC32)c1 (stereo unspecified) | 58* | 1
NC(=O)c1ccc(NC(=O)c2cccc(I)c2)cc1 | 1 | 2
O=C(c1ccc2[nH]ccc2c1)N1CCc2nc3cc(-c4ccccc4Cl)[nH]n3c(=O)c2C1 | 96* | 23
COc1cccc(NC(=O)N2CCn3c(C)ccc3C2C(C)C)c1 (stereo unspecified) | 3 | -3
CCn1c(SC)nnc1-c1nn(C)c2c1CN(C(=O)Cc1cccc(F)c1)CC2 | 5 | 0
O=S(=O)(Nc1ccccn1)c1ccc(N=Cc2cccnc2)cc1 | 1 | 6
O=C(O)c1[nH]c2ccccc2c1CC(=O)N1CCN(c2ccc([N+](=O)[O-])cc2)CC1 | 7 | -3
COc1cc(C)c(-c2n[nH]c(C)c2Oc2ccccc2)c(O)c1 | 7 | 4
OCCN(CCO)CC(O)COc1ccc(C23CC4CC(CC(C4)C2)C3)cc1 (stereo unspecified) | 15 | -1
Cc1ccc(N2COc3ccc(Br)cc3C2)cc1 | 73* | 1
COc1ccc(N2C[C@H](Cc3ccccc3)[C@@H](CC(=O)Nc3ccccc3)C2=O)cc1 | 74* | 0
O=C1c2ccccc2C(=O)c2c1oc1c3c(ccc21)OCN(Cc1ccccc1)C3 | 11 | 14
CCOc1ccccc1C1N(c2ccc(Cl)cc2)C(=O)C2CCCN21 (stereo unspecified) | 51* | -2
Cn1nc(C(=O)NCc2ccc(Cl)cc2)c2c1CCN(C(=O)C1CCCCC1)C2 | 93* | -1
CCCCC(=O)NC(c1ccccc1)c1cc(Cl)c2cccnc2c1O (stereo unspecified) | 22 | 11
SMILES | mHTT-CaM PPI inh | Pf apPOL block
O=C1CC(c2ccc3c(c2)OCO3)CC2=C1C(c1ccc(C(F)(F)F)cc1)Nc1ccccc1N2 (stereo unspecified) | 62* | 2
COCCc1nc(C2CCCN(Cc3ccccn3)C2)n[nH]1 (stereo unspecified) | 89* | -22
Cc1cccc(CNC(=O)c2nn(C)c3c2CN(C(=O)COc2cccc(C)c2)CC3)c1 | 76* | -5
CCOc1ccccc1NC(=O)C(=O)NCc1ccc(CC)cc1 | -9 | 20
O=C(Nc1ccccc1Cl)c1cc(S(=O)(=O)NCC2COc3ccccc3O2)ccc1F (stereo unspecified) | 2 | 1
C=CCn1c(SCC(=O)Nc2c(F)cccc2F)nc2sc3c(c2c1=O)CCCC3 | 0 | 4
O=C1C(=O)N(Cc2ccc(F)cc2)c2ccc([N+](=O)[O-])cc21 | 11 | -2
CC(=O)N1N=C(c2ccc(Br)cc2)CC1c1ccc([N+](=O)[O-])cc1 (stereo unspecified) | -2 | 2
Brc1ccc(C2C=C(c3cccs3)Nc3ncnn32)cc1 (stereo unspecified) | 17 | -3
Cc1ccc(CNC(=O)Cc2cn(C)c3ncccc23)cc1 | -15 | 2
Cc1ncc(CO)c2cc(C(N)=O)c(=Nc3ccc([N+](=O)[O-])cc3)oc12 | 4 | 8
CN(C)c1c([N+](=O)[O-])c(=O)oc2ccc([N+](=O)[O-])cc12 | 0 | 0
Cc1nc(O)c(C(c2cccc([N+](=O)[O-])c2)c2c(O)nc(C)[nH]c2=O)c(=O)[nH]1 | 3 | 2
COc1ccc(-c2ccoc2)cc1[C@H]1[C@H]2C=CC[C@@H](C)[C@@H]2C(=O)N1Cc1ccccc1 | 86* | 0
COc1ccc(N2C(c3ccsc3)=Cc3cc4c(cc3C2c2c[nH]c3ccccc23)OCO4)cc1 (stereo unspecified) | 70* | -9
CC12CCC3c4ccc(O)cc4CCC3C1CC(=Cc1ccc(Cl)cc1)C2O (stereo unspecified) | 100* | -9
Cc1ccc(C)c(NC(=O)N2CCCC(C)(C(=O)NCc3ccccc3)C2)c1 (stereo unspecified) | -7 | -8

Compound activity: PubChem, University of Kansas High Throughput Screening Laboratory
